25 compounds from PubChem BioAssay can be followed below.

Active and inactive are the calls of the source.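 How the source made its calls: active means visually confirmed hit in the image check and inhibition above 20%; inconclusive means visually confirmed hit but inhibition not above 20%; inactive means no visual hit in the image check.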

The nature of the test: inhibitors of E-selectin induction by TNFa, primary screen, imaging, HUVEC, immunofluorescence, MLSMR starter and 10KST1 sets (AID 487).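 On inhibition: signal is fraction of cell area covered by stained E-selectin grains.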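 On nuclei count: 100% = median nuclei count of all wells on the same plate.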 The settings on record: HUVEC TNFalpha-induced E-selectin immunofluorescence imaging, at 2 µM; inhibition: stronger effect = higher value; nuclei count: measured here: cell number, toxicity.
As a reminder, the inhibition is the relative decrease from the control value, in per cent. Regarding `COC(=O)c1ccc(OC(=O)c2ccc(OC)c(OC)c2)c(OC)c1`, the inhibition was 2.2% (inactive) and the nuclei count turned out to be 142%.
Regarding `CCOc1ccc(/C(O)=C2/C(=O)C(=O)N(CCN(C)C)C2c2ccccc2)cc1Cl` (stereo not given), the inhibition is -64% (inactive) and the nuclei count amounted to 156%.
The like results for `O=CN1CCN(C(=O)CN2C(=O)c3ccccc3C2=O)CC1` were, in that order, -43.3% (inactive) and 161%.
Consider `CC(C)Oc1ccc(Cc2c(O)nc(NCCCN(C)C)[nH]c2=O)cc1`, for which the inhibition is -285% (inactive) and the nuclei count was 152%.
As for `CC(=O)c1c(C)c2c(n1CCN(C)C)CCCC2`, the inhibition is 17.6% (inactive) and the nuclei count is 93.6%.
Take `Cc1ccc(C2C(C(=O)c3cc4ccccc4o3)=C(O)C(=O)N2CCCN(C)C)cc1` (stereo not given): the inhibition was -30.5% (inactive) and the nuclei count turned out to be 161%.
Take `COC(=O)c1ccc(=O)n(Cc2ccco2)c1`: the nuclei count came out at 107% and the inhibition is -70.6% (inactive).
The like results for `COc1ccc(OC)c(NC(=O)CSc2nnc(-c3ccco3)n2-c2ccc(C(=O)O)cc2)c1` were, in that order, 158% and -97.7% (inactive).
The like results for `Cn1c(NCCN2CCCCC2)cc(=O)n(C)c1=O` were, in that order, 125% and -24.8% (inactive).
The like results for `N#CC1=C(N)NC(SCc2ccc(F)cc2)=C(C#N)C12CCCCC2` were, in that order, 164% and 24.8% (inactive).
For the compound `Cc1nc2oc(C(=O)c3ccc(Br)cc3)c(N)c2c2c1COC(C)(C)C2`, the nuclei count was 119% and the inhibition is -142% (inactive).
The like results for `Cc1nnc2n(Cc3ccccc3)c(=O)c3c4c(sc3n12)CN(Cc1ccccc1)CC4` were, in that order, 167% and 29.2% (inactive).
The like results for `N#CCSc1nc2sc3c(c2c(=O)n1C1CCCCC1)CCCC3` were, in that order, 167% and 9.7% (inactive).
Consider `COc1cccc(/C=C2/CN(C)CC3=C2OC(N)=C(C#N)C3c2cccc(OC)c2)c1` (stereo not given), for which the nuclei count stood at 190% and the inhibition is -91.1% (inactive).
The like results for `Cc1noc(NS(=O)(=O)c2ccc(NC(=O)COc3ccccc3)cc2)c1C` were, in that order, 182% and 29.8% (inactive).
For `COc1ccccc1-c1nnc2sc(COc3ccccc3)nn12`, the inhibition was -201% (inactive) and the nuclei count is 161%.
The like results for `CCc1nnc(NC(=O)CSc2nc(C)c3c(c2C#N)CCCC3)s1` were, in that order, -129% (inactive) and 189%.
The like results for `Cn1c(=O)c2c(nc(SCCN3CCCCC3)n2Cc2ccc(Cl)cc2)n(C)c1=O` were, in that order, -203% (inactive) and 140%.
Take `Cc1ccc(C(=O)C2=C(O)C(=O)N(c3ncccn3)C2c2cccc(Cl)c2)o1` (stereo not given): the inhibition is -43% (inactive) and the nuclei count worked out at 177%.
As for `COC(=O)C1=C(C)OC(N)=C(C#N)C1c1ccc(OC)c(OC)c1OC` (stereo not given), the nuclei count is 104% and the inhibition was -52.9% (inactive).
The like results for `O=c1c(-c2ccc3c(c2)OCCO3)c(C(F)(F)F)oc2cc(O)cc(O)c12` were, in that order, 131% and -138% (inactive).
The like results for `C=CCNc1nc(-c2ccc(O)c(C(N)=O)c2)cs1` were, in that order, 154% and -37.4% (inactive).
`C=CCOc1nc2c(c(=O)n(Cc3ccc(Cl)c(Cl)c3)c(=O)n2C)n1C`: the nuclei count amounted to 140% and the inhibition was -39.8% (inactive).
The like results for `S=c1nc(-c2ccccc2)[nH]n1-c1ccccc1` were, in that order, 110% and -90.9% (inactive).
The like results for `O=C(O)CC(NCc1ccco1)C(=O)OCC1CCCO1` (stereo not given) were, in that order, 134% and -26.1% (inactive).
